# Screens as filed in PubChem BioAssay.
# Hits are enriched below; roughly 0.47% of the tested compounds scored in any of these assays.
# AID inh = blocks human AID cytidine deaminase activity; Potency, µM (series often up to 115 µM), hits mostly inhibitors; 91,000 compounds, 0.32% hits; Q9GZX7; AID deamination FRET fluorescence, UDG-coupled, 4 h; AID 1347428; also: nearly all actives have a fitted effect of over 25% in size
# Target sequence (Q9GZX7 whole entry, looked up): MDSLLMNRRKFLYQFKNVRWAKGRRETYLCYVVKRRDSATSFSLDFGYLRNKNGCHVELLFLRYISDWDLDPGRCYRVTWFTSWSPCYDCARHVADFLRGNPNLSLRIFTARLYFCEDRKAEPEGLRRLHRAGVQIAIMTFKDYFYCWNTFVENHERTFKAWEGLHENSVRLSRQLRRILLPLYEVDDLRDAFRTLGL
# UDG counter = counter-screen for AID inhibitors: uracil-DNA glycosylase inhibition. FRET deamination/UDG coupled assay, UDG read, 4 h. 91,000 compounds, 0.14% hits. Potency, µM (titrated, usually from 115 µM), actives largely listed as inhibitors; also: nearly all actives have a fitted effect of over 65% in size
# Numbers stand for hits; – = inactive; ? = inconclusive; ! = not confirmed by another sample. Calls follow the shape of the dose curve; as a rule, active = well fitted curve in the direction sought with a large enough effect; inconclusive = small, poorly fitted or top-dose-only effect, or another doubt; inactive = no such curve, though single readings can be large; an effect the other way counts as inactive or inconclusive.
SMILES,AID inh,UDG counter
O=C(NCc1cccs1)c1ccc2c(=O)n3nc(Nc4ccccc4)sc3nc2c1,–,–
NS(=O)(=O)c1cccc(C(=O)O)c1,–,–
COc1ccc(-c2noc(CSc3nnc(C)n3-c3ccc(F)cc3)n2)cc1,–,79µM
CN1CCN(c2nc3c(S(=O)(=O)c4ccc(Cl)cc4)nnn3c3ccsc23)CC1,?,–
COc1ccc(Nc2nc3ccccc3nc2NS(=O)(=O)c2ccc(Cl)cc2)cc1OC,79.4µM!,–
CCOc1cc2c(cc1CNC(=O)c1cc(S(N)(=O)=O)c(Cl)cc1Cl)OC(C)C2 (stereo unspecified),–,–
COc1cccc(Cn2cc(C(=O)c3ccc(Cl)cc3)c(=O)c3ccccc32)c1,28.2µM,–
Cc1ccc(COC(=O)c2ccccc2Sc2ccccc2C#N)cc1,–,–
C=CCNC(=O)NC(=O)CN(CC(O)CC)c1ccccc1 (stereo unspecified),–,–
COc1cc2c(=O)c(C(=O)c3ccc(C)c(C)c3)cn(Cc3ccccc3)c2cc1OC,?,–
CC(=O)Nc1ccc(-c2nc(-c3ccc4c(c3)CCC4)cs2)cc1,–,–
COc1ccc(S(=O)(=O)N(CC(=O)Nc2cc(C)cc(C)c2)c2ccc(Cl)cc2)cc1,–,–
CCCN(CCC)CCNC(=O)c1cc2c(-c3ccc(Cl)cc3)nn(C)c2s1,?,–
Cn1c(=O)c2c(-c3ccc(Br)cc3)n(CCc3ccccc3)cc2n(C)c1=O,39.8µM,–
CC(Nc1ccc(C(F)(F)F)cc1[N+](=O)[O-])c1ccccn1 (stereo unspecified),–,–
CCN(CC)C(=O)CSc1nc(-c2ccccc2F)nc2c1Cc1c(CO)cnc(C)c1O2,28µM,–
CCOc1ccccc1N1CC(c2nc3ccccc3n2CCCCOc2cc(C)ccc2C)CC1=O (stereo unspecified),–,–
Cc1ccc(OCC(=O)Nc2ccc3c(C)cc(=O)oc3c2)cc1,–,–
CCn1cc(C(=O)N2CCN(c3cc(Cl)ccc3C)CC2)c2cc(OC)c(OC)cc2c1=O,–,–
CC1CCc2c(c(-c3cccc(O)c3)nc3ccc4ccccc4c23)C1 (stereo unspecified),–,–
O=C(O)CC(C(=O)O)c1ccc(OCCCOc2ccc(C(CC(=O)O)C(=O)O)cc2)cc1 (stereo unspecified),–,–
CCCCCCCCc1ccc(-c2ccc(C(=O)O)cc2)cc1,89µM!,–
CCn1cc(C(=O)NCCc2ccc(OC)c(OC)c2)c(=O)c2cc(S(=O)(=O)N(C)C3CCCCC3)ccc21,15.8µM,–
Cc1ccc(Cc2nc3ccccc3nc2SCC(=O)N2CCCCC2C)cc1 (stereo unspecified),50µM,–
C/C(Cc1ccccc1)=N\NC(=O)C(C)C,–,–
SMILES,AID inh,UDG counter
Cc1cc(N)c2ccccc2[n+]1CCCCCCCCCC[n+]1c(C)cc(N)c2ccccc21,50µM,89µM
C/C=C/C=C/C(=O)NCc1cccc(OC)c1,–,–
CCn1nc(C(=O)N2CCNC(=O)C2)c2ccccc2c1=O,–,–
N#C/C(=C\c1ccc2cccnc2c1)c1nc2ccccc2[nH]1,–,–
Oc1ccc(N=Cc2ccc3ccccc3c2)cc1,14µM,?
Clc1ccccc1-c1nc(N2CCCCC2)c2ccccc2n1,–,–
COc1ccc(S(=O)(=O)N(CC(=O)NCc2ccccc2)c2ccc(C)cc2)cc1OC,–,–
CCn1cc2nc(SCc3ccc(F)cc3)n(CCc3ccccc3)c(=O)c2n1,35.5µM,–
CC(C)NC(=S)N/N=C/c1ccccc1Br,–,–
CC/C=C(/C)C(=O)Nc1ccc(SC)cc1,–,–
CCOc1ccc(Nc2cc(C)nc3ccc(Cl)cc23)cc1,–,–
Cc1c(C(=O)N(C)C)sc2c1c(=O)n(-c1ccc(F)cc1)c(=O)n2Cc1ccccc1C#N,–,89.1µM
COc1cccc(-c2cc(C(F)(F)F)nc(NCc3ccc(F)cc3)n2)c1,?,–
O=C(CC1N=C2c3ccccc3N=C(SCc3ccc(Cl)cc3)N2C1=O)NC1CCCCC1 (stereo unspecified),–,–
CC(=O)N1CCc2c(sc3c2c(=O)n(Cc2ccccc2)c(=O)n3Cc2cccc(Cl)c2)C1,31.6µM,?
COc1cc(C2CC(=O)Nc3nc(N4CCCCC4)sc32)ccc1OCC(N)=O (stereo unspecified),22µM,–
COc1ccc2[nH]c(C)c(C(=O)CN3CCC(C)CC3)c2c1,–,–
Cn1c(COc2ccccc2Cl)n[nH]c1=S,–,–
COc1cccc(/C=C(/C#N)C(=O)c2ccccc2)c1OC(F)F,–,–
COc1ccc(-c2noc(CSc3nnc(-c4ccncc4)n3-c3cccc(C)c3)n2)cc1OC,?,79µM
Nc1nccnc1C(=O)NCc1nc2ccccc2s1,–,–
CCOc1ccccc1NC(=O)C(C)Sc1nc(-c2ccccc2)c(C#N)c(=O)[nH]1 (stereo unspecified),35µM,–
Cc1ccc(-c2noc(CSc3nnc(C)n3-c3ccc(C)cc3)n2)cc1,?,–
Cc1cc(C)n(-c2nc3ccccc3nc2N2CCN(C(=O)c3ccccc3)CC2)n1,–,–
N[n+]1cccc2ccccc21,–,1µM
SMILES,AID inh,UDG counter
Brc1c(Br)c(Br)c2n[nH]nc2c1Br,39.8µM,–
CCC(=O)Nc1ccc(Cl)c(NC(=O)c2ccc3c(c2)OCO3)c1,–,?
COc1ccc(CC(=O)Nc2ccc3nc(Nc4cccc(Cl)c4)cc(C)c3c2)cc1,–,–
COc1cccc(Cc2nc3ccccc3nc2SCC(=O)N2CCCCC2C)c1 (stereo unspecified),?,–
O=C(O)CCCN1CCCC1,–,–
CC(C)c1ccc(S(=O)(=O)c2nnn3c2nc(N2CCN(C)CC2)c2sccc23)cc1,18µM,–
Cc1ccc(C(=O)Cn2c(Cl)nc3c2c(=O)n(C)c(=O)n3C)c(C)c1,–,–
Cn1c(COc2ccc(C(C)(C)C)cc2)n[nH]c1=S,–,–
O=C(O)Cn1cc(C(C(=O)O)N2CCN(c3ccc(F)cc3)CC2)c2ccc(F)cc21 (stereo unspecified),–,–
Cc1ccc(C(=O)Nc2ccc(S(=O)(=O)O)c3cc(S(=O)(=O)O)cc(S(=O)(=O)O)c23)cc1NC(=O)c1cccc(NC(=O)Nc2cccc(C(=O)Nc3cc(C(=O)Nc4ccc(S(=O)(=O)O)c5cc(S(=O)(=O)O)cc(S(=O)(=O)O)c45)ccc3C)c2)c1,7.1µM,–
COc1cc(F)ccc1-c1ccc(=O)n(CC(=O)N2CCC(Cc3ccccc3)CC2)n1,–,–
Cc1ccc(-n2c(SCc3nc(-c4ccc(Cl)cc4)no3)nnc2-c2ccncc2)cc1,35µM,?
COc1ccc(C(=O)Nc2c(N3CCCC3)c3ccccc3oc2=O)cc1OC,–,–
COc1ccccc1C(=O)Nc1ccc(C(=O)OCc2cc(=O)n3nc(C4CC4)sc3n2)cc1,–,–
O=C(c1cnc2c(cnn2Cc2ccccc2)c1)N1CCCc2ccccc21,–,–
CN(Cc1ccsc1)C(=O)/C=C/c1cccc2ccccc12,–,–
CC1Cc2cc(S(=O)(=O)NCCC(=O)N(C)Cc3ccco3)ccc2N1C(=O)C1CC1 (stereo unspecified),–,–
CCOC(=O)N1CCc2c(sc(NCc3cccc(F)c3)c2C(=O)Nc2ccc(OC)cc2)C1,–,?
COc1cccc(-c2nn(C)c3sc(C(=O)NCc4ccc(C)cc4)cc23)c1,?,89µM
O=C1c2ccccc2C(=O)C1(c1ccccc1)N1CCN(c2cccc(Cl)c2)CC1,–,–
Cc1cc(=O)oc2c(C)c(OCc3nc(-c4ccc(Cl)cc4)no3)ccc12,–,–
COc1cccc(-c2nn(C)c3sc(C(=O)N4CCN(c5cccc(C)c5)C(C)C4)cc23)c1 (stereo unspecified),40µM,?
